Consider 40 molecules from PubChem BioAssay (Tox21).

Molecules are shown by their SMILES. Records with an inconclusive call do not appear. Where a call stands in place of a potency, no number is given. Activity calls are given as the source filed them. The call rests on the fitted dose curve; in most records, active means well fitted activation curve with a large enough effect in the repeat runs; inconclusive means weak or mixed curves; inactive means flat fitted curve, though single readings scatter.
Potency means the concentration at half of the fitted maximal effect.

The nature of the test: A CellTox Green Cytotoxicity Assay to monitor cytotoxicity in HepG2 cells - 16 hour (AID 1224876). Further: nearly all actives have a fitted effect of over 45% in size. Conditions: CellTox Green fluorescence; series mostly up to 76.8 µM. The source says: National Center for Advancing Translational Sciences [NCATS]
NIH Chemical Genomics Center [NCGC]
U.S. Environmental Protection Agency [EPA]
National Institutes of Environmental Health Sciences [NIEHS]
National Toxicology Program [NTP]
Cell-based models are critical for drug discovery. Determining the natural cytotoxic effects resulting from test compounds is an essential research activity. A CellTox Green Cytotoxicity Assay to monitor cytotoxicity in real time of continues cell culture during 40 hours of the compound treatment was used to screen Tox21 10K library compounds in HepG2 cells. CellTox Green Cytotoxicity Assay is a nonlytic, homogeneous, biofluorescent method to measure cytotoxicity in cell culture after experimental manipulation. The assay system uses a proprietary asymmetric cyanine dye that is excluded from viable cells but preferentially stains the dead cell's DNA. […] Viable cells produce no appreciable increases in fluorescence. Therefore, the fluorescence signal produced by the binding interaction with dead cell DNA is proportional to cytotoxicity.
The mixture of HepG2 cell suspension and reagents were dispensed at 600cells/6 ul/well in 1536-well tissue culture treated black solid bottom plates using a Multidrop dispenser. After the assay plates were incubated at a 37 C/5% CO2 incubator for 5 hours, 23 nL of compounds dissolved in DMSO, positive and negative controls was transferred to the assay plate by a pintool work station. The plates were incubated at 37 C for 40 hours. The fluorescence intensity were measured at 0h, 8h, 16h, 24h, 32h and 40h time points using ViewLux plate reader during compound treatment.
`N=C1N=C(N)c2ccccc21`: the Potency entry was “inactive”.
The same measure for `C[C@]12CCC(=O)C=C1CC[C@@H]1[C@@H]2[C@@H](O)C[C@@]2(C)[C@H]1CC[C@]2(O)C(=O)COC(=O)CCC(=O)O`: “inactive”; for `CCCCc1oc2ccc(NS(C)(=O)=O)cc2c1C(=O)c1ccc(OCCCN(CCCC)CCCC)cc1`: 21.3 µM (active).
Take `O=C(c1ccc(O)cc1O)c1ccc(O)cc1O`: the Potency result was “inactive”.
As for `O=Cc1cc(O)ccc1Br`, the Potency result is “inactive”.
As to `N=C1C=CC(=C(c2ccc(N)cc2)c2ccc(N)cc2)C=C1`, the Potency result is “inactive”.
`CN(C/C=C/C#CC(C)(C)C)Cc1cccc2ccccc12`: the Potency entry is “inactive”.
For the molecule `Cc1c(C)c2c(c(C)c1OC(=O)CCC(=O)O)CC[C@@](C)(CCC[C@H](C)CCC[C@H](C)CCCC(C)C)O2`, the Potency result was “inactive”.
As to `Cc1[nH]cnc1C[C@H]1CCc2c(C)c3ccccc3n2C1=O`, the Potency is 38 µM (active).
As to `CC(=O)SC[C@@H](Cc1ccccc1)C(=O)NCC(=O)OCc1ccccc1`, the Potency entry was “inactive”.
As to `Cc1[nH]nc2c1N=C(c1ccccc1Cl)c1cc([N+](=O)[O-])ccc1N2`, the Potency entry is “inactive”.
Turning to `C/C=C(\C)C(=O)OCc1ccccc1`, the Potency entry was “inactive”.
Take `CC(C)(C)C(=O)OCOC(=O)[C@@H]1N2C(=O)[C@@H](NC(=O)[C@H](N)c3ccccc3)[C@H]2SC1(C)C`: the Potency entry is “inactive”.
For `O=C(NO)C1(NS(=O)(=O)c2ccc(Oc3ccc(F)cc3)cc2)CCOCC1`, the Potency entry was “inactive”.
`CCN(CC)CCCC(C)Nc1c2ccc(Cl)cc2nc2ccc(OC)cc12` (stereo not given): the Potency is 16.9 µM (active).
Consider `COc1cccc2c1C(=O)c1c(O)c3c(c(O)c1C2=O)C[C@@](O)(C(=O)CO)C[C@@H]3O[C@H]1C[C@H](N)[C@H](O[C@@H]2CCCCO2)[C@H](C)O1`, for which the Potency was 23.9 µM (active).
With `COc1c(C)c2c(c(O)c1C/C=C(\C)CCC(=O)O)C(=O)OC2`, the Potency entry was “inactive”.
In the case of `OCc1c[nH]c2ccccc12`, the Potency entry is “inactive”.
The same measure for `CCc1oc2ccccc2c1C(=O)c1cc(Br)c(O)c(Br)c1`: “inactive”.
`N#CSc1ccc(N)c([N+](=O)[O-])c1`: the Potency result is “inactive”.
Consider `Oc1cc2ccccc2c2ccccc12`, for which the Potency is 13.8 µM (active).
Take `O=C1CCCc2c1cc1ccc3cccc4ccc2c1c34`: the Potency entry is “inactive”.
`Nc1ccc2cc(S(=O)(=O)O)cc(O)c2c1N=Nc1ccccc1C(F)(F)F`: the Potency result is “inactive”.
The same measure for `CCC(C)Nc1ccc(NC(C)CC)cc1` (stereo not given): 35.3 µM (active); for `CCCCCOC(=O)CCCC`: “inactive”; for `CCCC(c1cc(C(C)(C)C)c(O)cc1C)c1cc(C(C)(C)C)c(O)cc1C`: 44.2 µM (active).
In the case of `CCCCCCC[N+](CC)(CC)CCCCc1ccc(Cl)cc1`, the Potency is 26.8 µM (active).
Turning to `O=[N+]([O-])c1cc(Cl)c(Cl)c(Cl)c1Cl`, the Potency result was “inactive”.
On to `COc1cccc(N)c1`, for which the Potency entry is “inactive”.
For the molecule `CC[C@H](c1ccc(O)cc1)[C@@H](CC)c1ccc(O)cc1`, the Potency was 49 µM (active).
For `CCCCCCCCCOC(=O)c1ccc(O)cc1`, the Potency is 48.3 µM (active).
On to `CCCN(CCC)C(=O)C(CCC(=O)OCCCN1CCN(CCOC(=O)Cc2c(C)n(C(=O)c3ccc(Cl)cc3)c3ccc(OC)cc23)CC1)NC(=O)c1ccccc1` (stereo not given), for which the Potency was 23.9 µM (active).
Consider `O=C1C=CC(=O)N1`, for which the Potency was 25.2 µM (active).
On to `CCOc1ccc2nc3cc(N)ccc3c(N)c2c1`, for which the Potency result is “inactive”.
Regarding `CCCCCCCCCCC=O`, the Potency entry is “inactive”.
`OCCN1CCN(CC/C=C2/c3ccccc3Sc3ccc(C(F)(F)F)cc32)CC1`: the Potency is 23.9 µM (active).
In the case of `NC(=O)C1(N2CCCCC2)CCN(CCCN2c3ccccc3CCc3ccc(Cl)cc32)CC1`, the Potency was 26.8 µM (active).
With `NNC(=O)c1cccc(C(=O)NN)c1`, the Potency entry is “inactive”.
For `C[C@@H](NCCCc1cccc(C(F)(F)F)c1)c1cccc2ccccc12`, the Potency is 19 µM (active).
Then `O=[N+]([O-])c1ccccc1Nc1ccccc1`, with “inactive”.
